Test results: article PMC7862700, “An all-to-all approach to the identification of sequence-specific readers for epigenetic DNA modifications on cytosine”

Experiments:
Assay in all cases: DAPPL (digital affinity profiling via proximity ligation, sequencing); 10 mM Tris-HCl pH 7.5, 50 mM NaCl, 1 mM DTT, 4% glycerol, room temperature, 30 min; GST-TFs on glutathione beads, 16-mer random dsDNA library, 0.1% formaldehyde crosslink after washing; high values mean tight binding
FEV = molecular target: T1, FEV (Homo sapiens, UniProt Q99581 1-238); settings: protein: recombinant; tags: N-terminal GST; dsDNA, one strand shown
T1 sequence: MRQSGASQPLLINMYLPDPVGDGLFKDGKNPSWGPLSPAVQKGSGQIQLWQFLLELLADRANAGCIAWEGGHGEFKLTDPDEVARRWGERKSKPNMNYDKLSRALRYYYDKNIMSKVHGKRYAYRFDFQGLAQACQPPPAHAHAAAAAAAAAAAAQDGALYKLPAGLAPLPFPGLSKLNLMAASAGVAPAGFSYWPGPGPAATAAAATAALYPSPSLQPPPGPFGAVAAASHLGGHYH
How it was run: (§1)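 Sequencing on an Illumina NextSeq500 followed washing, crosslinking with 0.1% formaldehyde, proximity ligation (BsaI/T4 ligase, 1 h, 37 °C) and PCR amplification of pools that had been incubated for 30 min at room temperature with 200 nmole of a random double-stranded 16-mer DNA library in Tris/NaCl/DTT/glycerol buffer. Each pool held DNA-barcoded human transcription factors, expressed in yeast as GST fusions and captured on glutathione beads, plus a tag-only sample. Binding signal is a hexamer's read frequency for a factor divided by its frequency in the tag-only sample.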

ETV5 = ETV5 (Homo sapiens, UniProt P41161 1-510); settings: protein: recombinant; tags: N-terminal GST; dsDNA, one strand shown
How it was run: as §1

HSF1 = HSF1 (Homo sapiens, UniProt Q00613 1-529); settings: protein: recombinant; tags: N-terminal GST; chain copies: 3; dsDNA, one strand shown
How it was run: as §1

SPIC = molecular target: T2, SPIC (Homo sapiens, UniProt Q8N5J4 1-248); settings: protein: recombinant; tags: N-terminal GST; dsDNA, one strand shown
T2 sequence: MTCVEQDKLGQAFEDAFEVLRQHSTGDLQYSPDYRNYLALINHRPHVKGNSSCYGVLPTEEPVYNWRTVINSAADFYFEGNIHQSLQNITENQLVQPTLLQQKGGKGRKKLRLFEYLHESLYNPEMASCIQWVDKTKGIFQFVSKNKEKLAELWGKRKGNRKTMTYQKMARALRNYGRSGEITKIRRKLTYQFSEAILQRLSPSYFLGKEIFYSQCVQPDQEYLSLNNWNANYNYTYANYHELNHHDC
How it was run: as §1

ELF4 = ELF4 (Homo sapiens, UniProt Q99607 1-663); settings: protein: recombinant; tags: N-terminal GST; dsDNA, one strand shown
How it was run: as §1

ELK4 = molecular target: T3, ELK4 (Homo sapiens, UniProt P28324-2 1-405); settings: protein: recombinant; tags: N-terminal GST; dsDNA, one strand shown
T3 sequence: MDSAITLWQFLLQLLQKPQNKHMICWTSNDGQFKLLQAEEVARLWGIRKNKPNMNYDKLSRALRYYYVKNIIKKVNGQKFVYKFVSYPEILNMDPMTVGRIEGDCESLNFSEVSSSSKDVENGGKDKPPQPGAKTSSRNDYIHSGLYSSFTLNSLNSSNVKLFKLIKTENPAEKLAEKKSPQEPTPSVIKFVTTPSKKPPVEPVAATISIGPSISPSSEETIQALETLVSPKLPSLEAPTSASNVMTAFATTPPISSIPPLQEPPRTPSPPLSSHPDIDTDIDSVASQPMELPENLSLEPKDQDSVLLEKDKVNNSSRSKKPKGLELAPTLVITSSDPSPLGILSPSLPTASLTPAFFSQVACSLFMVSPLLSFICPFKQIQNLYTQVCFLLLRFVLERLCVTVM
How it was run: as §1

ETV2 = molecular target: T4, ETV2 (Homo sapiens, UniProt O00321 1-342); settings: protein: recombinant; tags: N-terminal GST; dsDNA, one strand shown
T4 sequence: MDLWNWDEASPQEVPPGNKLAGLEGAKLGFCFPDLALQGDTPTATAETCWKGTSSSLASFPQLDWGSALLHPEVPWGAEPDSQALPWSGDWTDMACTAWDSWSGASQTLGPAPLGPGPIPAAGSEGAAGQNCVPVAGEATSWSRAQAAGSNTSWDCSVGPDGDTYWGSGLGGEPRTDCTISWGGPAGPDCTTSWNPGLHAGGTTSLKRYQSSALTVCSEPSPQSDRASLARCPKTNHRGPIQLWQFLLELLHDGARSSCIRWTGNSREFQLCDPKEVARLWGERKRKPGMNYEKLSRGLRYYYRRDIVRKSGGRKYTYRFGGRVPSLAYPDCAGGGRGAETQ
How it was run: as §1

ELF3 = molecular target: T5, ELF3 (Homo sapiens, UniProt P78545 1-371); settings: protein: recombinant; tags: N-terminal GST; dsDNA, one strand shown
T5 sequence: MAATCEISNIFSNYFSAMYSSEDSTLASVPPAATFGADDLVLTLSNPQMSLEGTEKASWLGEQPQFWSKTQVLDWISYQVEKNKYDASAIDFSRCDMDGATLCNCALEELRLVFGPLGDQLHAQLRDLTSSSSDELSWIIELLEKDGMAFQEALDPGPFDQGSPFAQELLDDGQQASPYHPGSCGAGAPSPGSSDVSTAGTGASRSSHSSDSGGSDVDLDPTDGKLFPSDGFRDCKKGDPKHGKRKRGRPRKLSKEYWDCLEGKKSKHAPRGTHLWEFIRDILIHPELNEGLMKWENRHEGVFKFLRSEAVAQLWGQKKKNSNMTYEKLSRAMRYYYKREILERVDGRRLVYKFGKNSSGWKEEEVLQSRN
How it was run: as §1

CRX = CRX (Homo sapiens, UniProt O43186 1-299); settings: protein: recombinant; tags: N-terminal GST; dsDNA, one strand shown
How it was run: as §1

ETV5, sequence (P41161 whole entry): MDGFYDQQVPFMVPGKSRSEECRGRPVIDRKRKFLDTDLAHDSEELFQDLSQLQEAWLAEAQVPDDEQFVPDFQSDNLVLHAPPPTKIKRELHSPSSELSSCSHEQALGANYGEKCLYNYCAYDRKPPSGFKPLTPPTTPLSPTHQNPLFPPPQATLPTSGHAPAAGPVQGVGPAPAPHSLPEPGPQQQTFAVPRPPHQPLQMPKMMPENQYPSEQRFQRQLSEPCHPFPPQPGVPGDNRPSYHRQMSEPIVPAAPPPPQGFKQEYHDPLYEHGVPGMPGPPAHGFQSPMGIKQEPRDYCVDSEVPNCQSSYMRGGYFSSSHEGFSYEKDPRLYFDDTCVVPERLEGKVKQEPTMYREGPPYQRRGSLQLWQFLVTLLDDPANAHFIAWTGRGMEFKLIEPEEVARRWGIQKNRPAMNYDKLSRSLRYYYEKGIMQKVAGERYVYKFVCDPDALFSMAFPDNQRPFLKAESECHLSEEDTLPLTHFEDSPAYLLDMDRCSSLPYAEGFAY
ELF4, sequence (Q99607 whole entry): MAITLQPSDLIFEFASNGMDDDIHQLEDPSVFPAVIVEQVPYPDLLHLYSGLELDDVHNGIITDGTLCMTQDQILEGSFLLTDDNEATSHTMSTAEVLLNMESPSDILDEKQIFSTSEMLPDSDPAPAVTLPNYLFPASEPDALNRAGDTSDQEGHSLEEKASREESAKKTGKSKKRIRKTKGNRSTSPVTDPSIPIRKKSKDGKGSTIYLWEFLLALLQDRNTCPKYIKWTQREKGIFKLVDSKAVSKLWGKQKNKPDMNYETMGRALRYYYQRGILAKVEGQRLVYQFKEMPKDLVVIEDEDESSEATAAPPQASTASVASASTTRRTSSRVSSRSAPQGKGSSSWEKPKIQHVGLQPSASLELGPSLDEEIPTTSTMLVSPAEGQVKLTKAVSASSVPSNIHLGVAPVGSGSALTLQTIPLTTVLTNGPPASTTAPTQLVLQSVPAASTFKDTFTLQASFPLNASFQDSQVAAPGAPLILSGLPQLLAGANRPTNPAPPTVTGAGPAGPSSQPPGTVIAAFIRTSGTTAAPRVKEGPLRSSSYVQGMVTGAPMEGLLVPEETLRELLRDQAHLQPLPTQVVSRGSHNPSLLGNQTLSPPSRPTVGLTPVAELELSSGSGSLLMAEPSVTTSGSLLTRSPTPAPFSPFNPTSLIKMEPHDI
HSF1, sequence (Q00613 whole entry): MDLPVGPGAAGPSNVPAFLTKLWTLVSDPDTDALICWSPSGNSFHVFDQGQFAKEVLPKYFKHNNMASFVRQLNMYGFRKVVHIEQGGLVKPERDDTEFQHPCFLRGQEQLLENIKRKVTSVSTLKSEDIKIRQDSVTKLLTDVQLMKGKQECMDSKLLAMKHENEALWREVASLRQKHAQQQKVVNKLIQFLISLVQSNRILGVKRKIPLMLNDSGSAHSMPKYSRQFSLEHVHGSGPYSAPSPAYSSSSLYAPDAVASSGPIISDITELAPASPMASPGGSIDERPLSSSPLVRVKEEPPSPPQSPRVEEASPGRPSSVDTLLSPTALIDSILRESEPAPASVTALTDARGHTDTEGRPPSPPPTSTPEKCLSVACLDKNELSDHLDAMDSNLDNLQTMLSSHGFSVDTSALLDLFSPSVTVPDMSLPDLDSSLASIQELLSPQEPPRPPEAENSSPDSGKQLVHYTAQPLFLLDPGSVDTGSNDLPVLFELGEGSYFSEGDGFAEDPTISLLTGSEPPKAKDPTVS
CRX, sequence (O43186 whole entry): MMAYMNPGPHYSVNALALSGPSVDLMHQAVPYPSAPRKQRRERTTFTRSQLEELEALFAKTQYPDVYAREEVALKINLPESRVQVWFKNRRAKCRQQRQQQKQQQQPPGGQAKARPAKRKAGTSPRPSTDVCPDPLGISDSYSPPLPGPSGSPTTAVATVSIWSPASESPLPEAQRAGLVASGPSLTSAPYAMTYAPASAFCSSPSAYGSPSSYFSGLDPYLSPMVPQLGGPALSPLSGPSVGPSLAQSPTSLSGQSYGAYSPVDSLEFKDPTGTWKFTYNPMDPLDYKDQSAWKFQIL

GGCCTA
binding signal (FEV): 1.19 fold enrichment (6-mer frequency, TF over GST control)
binding signal (ETV5): 1.22 fold enrichment (6-mer frequency, TF over GST control)
binding signal (HSF1): 1.33 fold enrichment (6-mer frequency, TF over GST control)
binding signal (SPIC): 1.1 fold enrichment (6-mer frequency, TF over GST control)
binding signal (ELF4): 1.25 fold enrichment (6-mer frequency, TF over GST control)
binding signal (ELK4): 1.25 fold enrichment (6-mer frequency, TF over GST control)
binding signal (ETV2): 1.14 fold enrichment (6-mer frequency, TF over GST control)
binding signal (ELF3): 1.22 fold enrichment (6-mer frequency, TF over GST control)
binding signal (CRX): 1.39 fold enrichment (6-mer frequency, TF over GST control)
